Data published in PubChem BioAssay (NCI).
Several values for one entry are separate records, joined by “and”; a condition that tells them apart may be missing. Equal entries are not always repeated. This is part of a sample that, as a whole, favours compounds with a hit. Of some 79,000 tested, about 15% had one in any assay. Activity calls are given as the source filed them. No stated cut-off is given here; in the data, active means growth inhibition above about 70%; inactive means the rest.

Assay: NCI Yeast Anticancer Drug Screen. Data for the sgs1 mgt1 strain (AID 161);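 further: 0% = growth of cultures given vehicle only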
Settings: S. cerevisiae sgs1 mgt1 strain, at 50.0 µM, hits give high values
Method in brief: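 Read-out: growth inhibition vs vehicle controls. Cells: mutant yeast strain deficient in DNA damage repair.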

| Compound | growth inhibition |
| --- | --- |
| COC(=O)CC1(C(=O)O)CC2(Cl)C(Cl)=C(Cl)C1(Cl)C2(Cl)Cl (configuration not stated) | 75% (active) |
| CCCCN(C)CC(C(C)=O)C(c1ccccc1)c1c(O)c2ccccc2oc1=O (configuration not stated) | 82.3% (active) |
| O=[n+]1c2ccccc2n([O-])c2ccccc21.[Cl][Ni][Cl] | 92.3% (active) |
| COc1ccc(C(Cc2ccc(Cl)c(Cl)c2)NCCO)cc1 (configuration not stated) | 31.1% (inactive) |
| O=C(N/N=C/c1cc(Cl)cc(Cl)c1[O-])c1ccccc1O.O=C(N/N=C/c1cc(Cl)cc(Cl)c1[O-])c1ccccc1O.[Zn+2] | 93% (active) |
| Oc1ccc(Cl)cc1Sc1cc(Cl)ccc1O | 99.5% (active) and 99.6% (active) and 99.7% (active) |
| O=S(=O)([O-])[O-].[OH3+].[OH3+].[OH3+].[Ru+2].c1ccccc1 | 90.5% (active) |
| CCCCCC(Cn1ccnc1)c1ccc(Cl)cc1Cl (configuration not stated) | 99.4% (active) |
| CC1=C(CO)C(=O)OC(C(C)C2CCC3C4CC5OC56C(O)C(N5CC5)=CC(=O)C6(C)C4CCC23C)C1 (configuration not stated) | 70.2% (active) |
| CCCC[CH2][Sn]([CH2]CCCC)[CH2]CCCC.CCCC[CH2][Sn]([CH2]CCCC)[CH2]CCCC | 99.5% (active) |
| CCC[CH2][Sn]1([CH2]CCC)[O]C(=O)C(C(C)C)N=Cc2ccccc2[O]1 (configuration not stated) | 90.8% (active) |
| Oc1c(Cl)cc(-c2cc(Cl)c(O)c(Cl)c2)cc1Cl | 89.7% (active) |
| CC(=O)Nc1ccc(/C=N/N=C(/N)N[N+](=O)[O-])cc1 | 52.9% (inactive) |
| CC(Br)c1ccccc1 (configuration not stated) | 40.6% (inactive) |
| C[Si]1(C)CCCCC2(C1)C(=O)NC(=O)NC2=O | 51% (inactive) |
| CCCCCCCCCCCCCCCc1cccc(O)c1O | 51.5% (inactive) |
| CC1(C)OC2OC3C(CN(CCCl)Cc4ccccc4)OC(c4ccccc4)OC3C2O1 (configuration not stated) | -0.9% (inactive) |
| FC(F)(F)c1nc2ccc(SSc3ccc4nc(C(F)(F)F)[nH]c4c3)cc2[nH]1 | 96.6% (active) |
| O=[N+]([O-])c1csc([N+](=O)[O-])c1 | 99.5% (active) |
| CCc1cc2c(cc1-c1csc(C/C(N)=N/O)n1)C(C)(C)CCC2(C)C | 91.4% (active) |
| CCCCCCCC[N+](CCCC)(CCCC)CCCC (tested in a mixture with another compound) | 99.5% (active) |
| CCC[CH2][Sn]([CH2]CCC)([S]C#N)[S]C#N | 90.5% (active) |
